For test [1], the target named is human RAR-related Orphan Receptor gamma (RORg), RORC (gene 6097) (UniProt P51449). Nature of the test: ATG_RORg_TRANS: Attagene TRANS-FACTORIAL HepG2 Assay for human RAR-related Orphan Receptor gamma (RORg) (AID 2283011; active means hit-call score of the fitted dose curve at least 0.9, where 1 is the maximum). In outline:
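Transient MRTU transfection of HepG2 (TRANS format, exogenous NR-Gal4 chimera). 24 h dosing. Total RNA → oligo(dT) RT → PCR → 6-FAM labelling → HpaI cut → CE. Gain vs DMSO.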

Test [2] addresses Retinoic acid receptor RXR-alpha (Homo sapiens) (UniProt P19793). Nature of the test: ATG_RXRa_TRANS: Attagene TRANS-FACTORIAL HepG2 Assay for human Retinoid X Receptor alpha (RXRa) (AID 2283012; active means hit-call score of the fitted dose curve at least 0.9, where 1 is the maximum). In outline:
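HepG2 cells transiently transfected with GAL4-UAS reporter units and chimeric RXRa-Gal4 protein, treated 24 h. Reporter mRNA measured by RT-PCR, fluorescent labelling, HpaI digestion and capillary electrophoresis. Induction fitted against DMSO.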

Test [3] addresses human Retinoid X Receptor beta (RXRb), RXRB (gene 6257) (UniProt P28702). Nature of the test: ATG_RXRb_TRANS: Attagene TRANS-FACTORIAL HepG2 Assay for human Retinoid X Receptor beta (RXRb) (AID 2283013; active means hit-call score of the fitted dose curve at least 0.9, where 1 is the maximum). In outline:
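HepG2 cells were transiently transfected with multiplexed GAL4-UAS reporters and a chimeric RXRb-Gal4 construct, then exposed for 24 h. Reporter mRNA was quantified by RT-PCR, FAM labeling, HpaI digestion and capillary electrophoresis; gain of signal was scored against DMSO.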

Test [4] deals with human Thyroid Receptor alpha (THRa1), THRA (gene 7067) (UniProt P10827). Nature of the test: ATG_THRa1_TRANS: Attagene TRANS-FACTORIAL HepG2 Assay for human Thyroid Receptor alpha (THRa1) (AID 2283014; active means hit-call score of the fitted dose curve at least 0.9, where 1 is the maximum). In outline: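 Transient HepG2 transfection, NR-Gal4 chimera driving GAL4-UAS reporters; 24 h compound exposure; total RNA, oligo(dT) RT, PCR, fluorescent primer extension, capillary electrophoresis. Upward direction vs DMSO control.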
Sequence of human Thyroid Receptor alpha (THRa1), THRA (gene 7067) (P10827 whole entry, looked up, the tested form may be a part): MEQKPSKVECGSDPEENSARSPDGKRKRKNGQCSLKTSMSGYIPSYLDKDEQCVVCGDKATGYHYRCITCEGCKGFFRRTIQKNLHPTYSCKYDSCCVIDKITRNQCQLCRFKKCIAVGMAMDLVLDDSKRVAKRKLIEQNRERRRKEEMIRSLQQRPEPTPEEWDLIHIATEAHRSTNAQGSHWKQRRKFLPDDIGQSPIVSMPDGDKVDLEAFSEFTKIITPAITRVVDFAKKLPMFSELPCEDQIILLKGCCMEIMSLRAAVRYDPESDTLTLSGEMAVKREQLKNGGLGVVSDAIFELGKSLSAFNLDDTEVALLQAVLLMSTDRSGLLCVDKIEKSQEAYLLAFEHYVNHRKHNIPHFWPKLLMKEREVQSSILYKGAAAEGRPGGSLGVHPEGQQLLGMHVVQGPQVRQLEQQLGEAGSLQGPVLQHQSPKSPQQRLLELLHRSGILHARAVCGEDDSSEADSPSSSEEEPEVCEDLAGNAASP

For test [5], the target named is human RAR-related Orphan Receptor beta (RORb), RORB (gene 6096) (UniProt Q92753). Nature of the test: ATG_RORb_TRANS: Attagene TRANS-FACTORIAL HepG2 Assay for human RAR-related Orphan Receptor beta (RORb) (AID 2283010; active means hit-call score of the fitted dose curve at least 0.9, where 1 is the maximum). In outline: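 HepG2 cells transiently transfected with GAL4-UAS reporter units expressing chimeric NR-Gal4 protein; reporter mRNA measured 24 h after dosing by RT-PCR, 6-FAM labelling and capillary electrophoresis. Gain-of-signal fitted relative to DMSO baseline.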
Sequence of human RAR-related Orphan Receptor beta (RORb), RORB (gene 6096) (Q92753 whole entry, looked up, the tested form may be a part): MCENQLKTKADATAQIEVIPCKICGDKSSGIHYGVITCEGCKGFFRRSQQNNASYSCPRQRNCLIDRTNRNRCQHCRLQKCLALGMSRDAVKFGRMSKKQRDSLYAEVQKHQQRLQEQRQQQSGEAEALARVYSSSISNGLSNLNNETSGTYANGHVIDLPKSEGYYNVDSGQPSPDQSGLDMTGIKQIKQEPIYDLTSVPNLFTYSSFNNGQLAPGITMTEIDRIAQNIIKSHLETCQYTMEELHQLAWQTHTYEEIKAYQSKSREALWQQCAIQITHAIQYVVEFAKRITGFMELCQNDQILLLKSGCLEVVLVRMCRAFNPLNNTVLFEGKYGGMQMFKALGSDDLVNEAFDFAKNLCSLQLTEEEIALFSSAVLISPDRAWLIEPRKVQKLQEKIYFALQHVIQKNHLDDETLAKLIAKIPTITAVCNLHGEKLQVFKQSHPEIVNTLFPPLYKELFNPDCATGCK

Test [6] addresses human Vitamin D Receptor (VDR), VDR (gene 7421) (UniProt P11473). Nature of the test: ATG_VDR_TRANS: Attagene TRANS-FACTORIAL HepG2 Assay for human Vitamin D Receptor (VDR) (AID 2283022; active means hit-call score of the fitted dose curve at least 0.9, where 1 is the maximum). In outline: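 RT-PCR/capillary electrophoresis read-out of reporter mRNA induction in transiently transfected HepG2; 24 h dosing; chimeric NR-Gal4 (TRANS format); gain-of-signal fit against DMSO baseline.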

Read-out in test [7]: E-selectin (Homo sapiens) (UniProt P16581)
Nature of the test: BSK_3C_Eselectin: BioMAP Diversity Plus: 3C Assay for Eselectin Biomarker Activity (AID 2283015). As to conditions: primary human endothelial cells (HUVEC); actives raise or lower the signal. In a few lines:
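HUVEC, 3C stimulation; compound exposure 24 h; E-selectin by ELISA; gain- or loss-of-signal fitted bidirectionally vs DMSO baseline.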

Read-out in test [8]: Interleukin-1 alpha (IL1a), IL1A (gene 3552)
Nature of the test: BSK_BE3C_IL1a: BioMAP Diversity Plus: BE3C Assay for Interleukin-1 alpha (IL1a) Biomarker Activity (AID 2283016). The settings on record: primary human bronchial epithelial cells; actives raise or lower the signal. In outline:
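Human primary bronchial epithelial cells, 24 h chemical exposure; IL-1a quantified by ELISA, fitted bidirectionally against DMSO. Cytotoxicity assessed in parallel by SRB total-protein staining at the time of measurement.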

Read-out in test [9]: Monocyte Chemoattractant Protein-1 (MCP1), CCL2 (gene 6347)
Nature of the test: BSK_4H_MCP1: BioMAP Diversity Plus: 4H Assay for Monocyte Chemoattractant Protein-1 (MCP1) Biomarker Activity (AID 2283018). The settings on record: primary human endothelial cells (HUVEC); actives raise or lower the signal. In a few lines: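 Human umbilical vein endothelial cells (4H system) exposed to chemicals for 24 h in 96-well format. MCP-1 measured by ELISA; bidirectional fitting against DMSO, with SRB total-protein staining in parallel cultures for cytotoxicity.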

Read-out in test [10]: Human Leukocyte Antigen - DR isotype (HLADR), HLA-DRA (gene 3122)
Nature of the test: BSK_3C_HLADR: BioMAP Diversity Plus: 3C Assay for Human Leukocyte Antigen - DR isotype (HLADR) Biomarker Activity (AID 2283019).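 On outcome: ELISA of cell-surface HLA-DR on HUVEC 24 h after dosing.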 The settings on record: primary human endothelial cells (HUVEC); actives raise or lower the signal. In a few lines: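 HUVEC, 3C stimulation, 24 h post-dose; HLA-DR by ELISA; bidirectional curve fit vs DMSO baseline; gain or loss of signal scored.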

Read-out in test [11]: Interleukin-8 (IL8), CXCL8 (gene 3576)
Nature of the test: BSK_3C_IL8: BioMAP Diversity Plus: 3C Assay for Interleukin-8 (IL8) Biomarker Activity (AID 2283020). The settings on record: primary human endothelial cells (HUVEC); actives raise or lower the signal. In outline: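 Primary human umbilical vein endothelial cells were dosed for 24 h. IL-8 was quantified by ELISA and fitted bidirectionally against DMSO. Cytotoxicity was assessed in parallel cultures by SRB staining at 560 nm.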

Read-out in test [12]: Monokine induced gamma interferon (MIG), CXCL9 (gene 4283)
Nature of the test: BSK_3C_MIG: BioMAP Diversity Plus: 3C Assay for Monokine induced gamma interferon (MIG) Biomarker Activity (AID 2283021).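 On AC50: MIG protein level measured by immunoassay in the treated endothelial cultures.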 As to conditions: primary human endothelial cells (HUVEC); actives raise or lower the signal. In outline: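 HUVEC primary endothelial cultures dosed with chemical; MIG quantified by ELISA at 24 h. Data fitted bidirectionally against DMSO control, with parallel SRB total-protein staining for cytotoxicity.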

Test [13] can be described thus: BSK_3C_SRB: Viability Assessment in the BioMAP Diversity Plus: 3C Assay (AID 2283023).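 Further: fitted both ways against DMSO so a hit may be signal rise or drop.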 The settings on record: primary human endothelial cells (HUVEC). In outline: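 HUVEC, 24 h post-dose; 10% TCA fix, 0.1% SRB stain, A560 nm. Bidirectional curve fit vs DMSO negative control.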
Read-out in test [14]: Matrix Metallopeptidase 1 (MMP1), MMP1 (gene 4312)
Nature of the test: BSK_BE3C_MMP1: BioMAP Diversity Plus: BE3C Assay for Matrix Metallopeptidase 1 (MMP1) Biomarker Activity (AID 2283024). The settings on record: primary human bronchial epithelial cells; actives raise or lower the signal. In outline: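 Human primary bronchial epithelial cells (BE3C system) dosed for 24 h; MMP-1 quantified by ELISA. Bidirectional fit against DMSO; cytotoxicity tracked in parallel cultures by SRB total-protein staining.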

Test [15] in a line: BSK_3C_Vis: BioMAP Diversity Plus: 3C Assay for Morphology Visualization (AID 2283025).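 Further: fitted both ways so gain or loss versus DMSO counts.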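 On AC50: light microscopy image of cell morphology used as background control.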 As to conditions: primary human endothelial cells (HUVEC). In a few lines: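 Human umbilical vein endothelial cell morphology was inspected by light microscopy 24 h after chemical dosing; scored bidirectionally relative to DMSO.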
A short description of test [16]: BSK_4H_SRB: Viability Assessment in the BioMAP Diversity Plus: 4H Assay (AID 2283027).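 Further: cells exposed to compound for 24 h before staining.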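 On AC50: curves fitted both ways versus DMSO so AC50 may be loss or gain.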 The settings on record: primary human endothelial cells (HUVEC). In outline:
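Human umbilical vein endothelial cells, 24 h after chemical dosing; total protein measured by 0.1% sulforhodamine B staining after 10% TCA fixation, read at 560 nm. Bidirectional fitting against DMSO.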

A short description of test [17]: BSK_BE3C_SRB: Viability Assessment in the BioMAP Diversity Plus: BE3C Assay (AID 2283028).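 On AC50: fitted both ways so AC50 may mark signal gain or loss versus DMSO.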 As to conditions: primary human bronchial epithelial cells. In a few lines: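 Primary human bronchial epithelium; chemical dosing, 24 h; 10% TCA fix, 0.1% SRB stain, A560; bidirectional fit vs DMSO baseline.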
Read-out in test [18]: Pselectin, SELP (gene 6403)
Nature of the test: BSK_4H_Pselectin: BioMAP Diversity Plus: 4H Assay for Pselectin Biomarker Activity (AID 2283026). The settings on record: primary human endothelial cells (HUVEC); actives raise or lower the signal. In outline:
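Primary human umbilical vein endothelial cells were treated 24 h, and cell-surface P-selectin was then quantified by ELISA. Bidirectional fit versus DMSO; cytotoxicity checked in parallel cultures by SRB total-protein staining.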

Read-out in test [19]: Monocyte Chemoattractant Protein-1 (MCP1), CCL2 (gene 6347)
Nature of the test: BSK_3C_MCP1: BioMAP Diversity Plus: 3C Assay for Monocyte Chemoattractant Protein-1 (MCP1) Biomarker Activity (AID 2283017). The settings on record: primary human endothelial cells (HUVEC); actives raise or lower the signal. In outline:
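HUVEC, 3C system; 24 h chemical exposure; MCP-1 by ELISA; bidirectional curve fit vs DMSO baseline.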

Results filed as inconclusive are left out. The source made the active and inactive calls. How the source made its calls, unless noted: active means hit-call score of the fitted dose curve at least 0.9, where 1 is the maximum; inactive means score below 0.9.

Sequence of Retinoic acid receptor RXR-alpha (Homo sapiens) (P19793 whole entry, looked up, the tested form may be a part): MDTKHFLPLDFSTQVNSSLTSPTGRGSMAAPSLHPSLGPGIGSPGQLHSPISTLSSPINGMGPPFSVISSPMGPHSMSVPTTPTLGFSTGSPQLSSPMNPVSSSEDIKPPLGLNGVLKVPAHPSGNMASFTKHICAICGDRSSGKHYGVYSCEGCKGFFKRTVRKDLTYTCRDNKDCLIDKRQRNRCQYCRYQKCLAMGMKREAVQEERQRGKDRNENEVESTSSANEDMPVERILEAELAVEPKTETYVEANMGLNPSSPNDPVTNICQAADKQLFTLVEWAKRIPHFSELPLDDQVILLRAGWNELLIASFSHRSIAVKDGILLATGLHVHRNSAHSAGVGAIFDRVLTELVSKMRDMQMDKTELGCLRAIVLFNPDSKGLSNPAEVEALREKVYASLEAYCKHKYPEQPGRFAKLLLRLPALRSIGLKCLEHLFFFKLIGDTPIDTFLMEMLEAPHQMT
Sequence of human Retinoid X Receptor beta (RXRb), RXRB (gene 6257) (P28702 whole entry, looked up, the tested form may be a part): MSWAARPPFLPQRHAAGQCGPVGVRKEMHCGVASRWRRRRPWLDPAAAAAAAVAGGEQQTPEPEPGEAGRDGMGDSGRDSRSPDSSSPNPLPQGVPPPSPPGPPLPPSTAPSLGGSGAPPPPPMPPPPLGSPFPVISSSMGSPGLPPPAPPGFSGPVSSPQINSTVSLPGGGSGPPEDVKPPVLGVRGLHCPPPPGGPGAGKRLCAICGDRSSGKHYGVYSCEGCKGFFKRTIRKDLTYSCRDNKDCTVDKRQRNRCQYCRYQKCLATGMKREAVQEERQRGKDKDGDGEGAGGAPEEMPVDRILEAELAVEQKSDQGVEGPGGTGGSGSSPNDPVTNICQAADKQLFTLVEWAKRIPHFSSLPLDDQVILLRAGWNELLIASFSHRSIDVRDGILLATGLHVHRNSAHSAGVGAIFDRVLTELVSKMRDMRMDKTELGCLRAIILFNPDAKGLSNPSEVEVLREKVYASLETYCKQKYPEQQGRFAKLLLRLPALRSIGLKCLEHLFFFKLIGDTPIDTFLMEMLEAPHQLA
Sequence of E-selectin (Homo sapiens) (P16581 whole entry, looked up): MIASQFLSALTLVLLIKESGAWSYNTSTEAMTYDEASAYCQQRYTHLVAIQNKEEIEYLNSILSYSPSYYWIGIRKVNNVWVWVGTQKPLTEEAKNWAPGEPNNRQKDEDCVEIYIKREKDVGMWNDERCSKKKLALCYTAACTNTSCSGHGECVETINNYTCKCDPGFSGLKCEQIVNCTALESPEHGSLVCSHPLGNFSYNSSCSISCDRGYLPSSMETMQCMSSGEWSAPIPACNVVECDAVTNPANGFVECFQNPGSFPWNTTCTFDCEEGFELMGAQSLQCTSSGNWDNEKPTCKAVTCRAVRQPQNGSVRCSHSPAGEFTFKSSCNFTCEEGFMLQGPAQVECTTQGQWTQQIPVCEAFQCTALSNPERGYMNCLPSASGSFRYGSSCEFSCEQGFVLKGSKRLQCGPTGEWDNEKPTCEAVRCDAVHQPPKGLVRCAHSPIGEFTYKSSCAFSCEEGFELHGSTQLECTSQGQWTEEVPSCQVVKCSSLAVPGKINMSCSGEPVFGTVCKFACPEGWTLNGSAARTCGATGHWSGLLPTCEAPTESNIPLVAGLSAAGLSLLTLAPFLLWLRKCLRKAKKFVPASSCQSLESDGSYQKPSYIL
Sequence of human Vitamin D Receptor (VDR), VDR (gene 7421) (P11473 whole entry, looked up, the tested form may be a part): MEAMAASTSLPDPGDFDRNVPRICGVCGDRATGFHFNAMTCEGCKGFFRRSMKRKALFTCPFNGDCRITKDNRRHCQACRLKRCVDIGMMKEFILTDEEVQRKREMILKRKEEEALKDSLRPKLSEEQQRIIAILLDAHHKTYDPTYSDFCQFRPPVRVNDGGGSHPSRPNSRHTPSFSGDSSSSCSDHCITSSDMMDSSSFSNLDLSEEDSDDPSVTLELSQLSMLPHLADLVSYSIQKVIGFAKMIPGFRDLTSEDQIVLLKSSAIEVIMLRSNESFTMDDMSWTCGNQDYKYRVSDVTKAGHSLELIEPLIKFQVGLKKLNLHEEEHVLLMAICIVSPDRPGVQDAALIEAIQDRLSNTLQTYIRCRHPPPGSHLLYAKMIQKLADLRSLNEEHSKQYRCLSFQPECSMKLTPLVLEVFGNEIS
Sequence of human RAR-related Orphan Receptor gamma (RORg), RORC (gene 6097) (P51449 whole entry, looked up, the tested form may be a part): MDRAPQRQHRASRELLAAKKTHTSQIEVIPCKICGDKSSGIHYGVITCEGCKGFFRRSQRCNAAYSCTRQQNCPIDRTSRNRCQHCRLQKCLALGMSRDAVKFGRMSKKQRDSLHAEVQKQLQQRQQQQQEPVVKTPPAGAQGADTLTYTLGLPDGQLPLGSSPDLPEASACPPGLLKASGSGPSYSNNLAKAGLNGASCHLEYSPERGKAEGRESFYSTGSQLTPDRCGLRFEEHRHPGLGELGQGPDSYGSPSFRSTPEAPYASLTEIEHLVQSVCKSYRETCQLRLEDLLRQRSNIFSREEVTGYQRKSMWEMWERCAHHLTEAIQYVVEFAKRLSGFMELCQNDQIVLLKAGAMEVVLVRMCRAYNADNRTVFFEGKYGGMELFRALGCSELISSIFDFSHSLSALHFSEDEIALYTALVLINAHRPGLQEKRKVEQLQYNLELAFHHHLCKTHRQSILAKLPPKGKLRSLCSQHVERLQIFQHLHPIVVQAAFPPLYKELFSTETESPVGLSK

As for `C=CCc1ccc(OC)cc1`, the call in test [1], in [2], in [3] and in test [4] was inactive.

With `OCC(O)CCl` (centres undefined), the outcome in [5], in test [2] and in test [6] was inactive.

Regarding `Nc1ccc(Cl)cc1C(=O)c1ccccc1`, the result in [1], in test [2] and in test [4] was inactive. The AC50 (as a rule, the concentration giving half of the maximal activity seen) in [3] was 21.9 µM (active).

As for `COP(=O)(OC)OC`, the outcome in test [1], in test [4] and in test [6] was inactive.

For the compound `Clc1ccc(COC(Cn2ccnc2)c2ccc(Cl)cc2Cl)cc1` (centres undefined), the compound was classed as inactive in test [2].

As for `CC(C)(c1ccccc1)c1ccc(O)c(C(C)(C)c2ccccc2)c1`, the compound was classed as inactive in test [2] and in [6]. The concentration at half-maximal activity (AC50) is 1.66 µM (active) in test [3]; 10.6 µM (active) in test [7]; 28.5 µM (active) in [8]; 7.28 µM (active) in [9]; 7.99 µM (active) in test [10]; 10.1 µM (active) in test [11]. Further, the AC50 in [12] is 10.5 µM (active); in test [13], 8.56 µM (active); in [14], 32.3 µM (active); in test [15], 5.31 µM (active); in [16], 8.09 µM (active); in test [17], 25.6 µM (active).

`O=C(Cl)c1ccc(Cl)cc1`: the outcome in [1], in test [2] and in test [4] was inactive.

With `O=C(O)C(Cl)(Cl)Cl`, the compound was classed as inactive in [1], in test [2], in [7], in test [8], in test [9] and in test [10]. The result in test [11], in test [12], in test [6], in test [13], in test [14] and in test [15] was inactive. The result in test [16] and in test [17] was inactive.

With `Nc1ccc(-c2ccc(N)c(Cl)c2)cc1Cl`, the compound was classed as inactive in test [2], in test [7], in test [8], in test [9], in test [11] and in [12]. Moreover, the result in [6], in test [14] and in test [17] was inactive. The AC50 in test [3] was 11.2 µM (active); in test [10], 2.43 µM (active); in [13], 2.21 µM (active); in test [15], 13.7 µM (active); in [16] it was 2.76 µM (active).

As to `COP(=S)(OC)Oc1c(Cl)cc(C)cc1Cl`, the call in test [2], in test [8], in test [11], in [12], in [6] and in test [14] was inactive. Also, in test [17], the result was inactive. The AC50 in [3] is 22 µM (active); in [7], 29 µM (active); in test [9], 3.97 µM (active); in test [10], 20 µM (active); in test [13], 30.3 µM (active); in [15], 37.5 µM (active). Further, the AC50 in test [18] is 33.4 µM (active); in test [16], 20 µM (active).

Turning to `C=CC(=O)OCCCCCC(C)C`, the compound was called inactive in [1], in [2], in [7], in test [8], in test [19] and in [9]. Moreover, the outcome in test [10], in [11], in test [12], in [6], in test [13] and in [14] was inactive. Besides, the outcome in test [15], in test [18], in test [16] and in [17] was inactive.

As for `Cc1ccccc1C(=O)Nc1cccc(OC(C)C)c1`, in test [2], the call was inactive.

Consider `CCc1ccccc1N`, for which the compound was classed as inactive in test [1] and in [6].

In the case of `CCCCC(CC)CO[N+](=O)[O-]` (centres undefined), the compound was classed as inactive in test [1], in test [2], in test [8], in test [19], in test [11] and in test [12]. The outcome in test [14] and in [17] was inactive. Besides, the concentration at half-maximal activity (AC50) in test [3] is 99.5 µM (active); in test [7] it was 35.8 µM (active); in test [9], 20 µM (active); in test [10], 35.4 µM (active); in test [13], 34.9 µM (active); in [15], 37.4 µM (active). Besides, the AC50 in test [16] is 36.1 µM (active).

For the origin of these results see PubChem BioAssay (EPA / NIEHS).
